Data reported in article PMC12136788.
Where a chain is given by its changes, count along the chain named. In all, about 5,800 sequences were measured (“enrichment r”: median about 0.68, highest 2% from about 11 on). The full list was thinned out, with the highest values kept by preference.

T1: UNK ZnF1-6 (called full-length) (human, UniProt Q9C0B0 30-357)
T1 sequence: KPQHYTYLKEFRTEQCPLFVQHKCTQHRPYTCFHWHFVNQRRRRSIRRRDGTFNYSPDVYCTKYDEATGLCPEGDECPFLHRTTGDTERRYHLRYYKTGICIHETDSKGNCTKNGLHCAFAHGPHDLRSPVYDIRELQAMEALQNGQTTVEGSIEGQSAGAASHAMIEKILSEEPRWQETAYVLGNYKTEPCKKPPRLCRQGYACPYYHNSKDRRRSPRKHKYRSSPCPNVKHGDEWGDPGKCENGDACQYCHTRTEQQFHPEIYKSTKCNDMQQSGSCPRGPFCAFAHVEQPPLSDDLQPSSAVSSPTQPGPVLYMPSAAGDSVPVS

B1: chr4:150908776:150908877:-|CDS|ENSG00000198589|msi1|FALSE|bound_elsewhere (ssRNA)
RNA: GGGAGUUCUACAGUCCGACGAUCGUUGAUUUGUACUUAGAUUCUCUUUGUGGCAUACUAUUUAACUGUUUUUAAUUAAUUCUUAGGGUACAUUUAAAUUCAAAGCAGAAAGCGACCUUUUCCUUGCUGAGCAUCACAAACUUUCAACAGAGGAUUGAGCAUCA
B2: chr2:150470103:150470218:-|CDS|ENSG00000115963|unk|total|mutant (ssRNA)
RNA: GGGAGUUCUACAGUCCGACGAUCAUGGCCAAACAGAUUGGAGCAGCUACUUAUAUCGAAUGCUCAGCUUUACAGUCGGAAAACCGCGUCAGAGACAUUUUUCACGUUGCCACCUUGGCAUGUGUAAAUAAGACAAAUAAAAACCAACAGAGGAUUGAGCAUCA
B3: chr3:120396629:120396730:-|3pUTR|ENSG00000163430|msi1|FALSE|unique (ssRNA)
RNA: GGGAGUUCUACAGUCCGACGAUCGCCUUCAUUUCUAGGAGUGCUUUAAGAGAAACUGUAAAUGGUGCUCUGGGGCUGGAGGCUAGUAAGGAAACUGCAUCACGAUUGAAAGAGGAACAGACCCAAAUCUGAACCUCUUUUGAGCAACAGAGGAUUGAGCAUCA
B4: chr14:100883672:100883793:-|CDS|ENSG00000254656|unk|FALSE|unique (ssRNA)
RNA: GGGAGUUCUACAGUCCGACGAUCUCUAUUCCGGGUCCCUCAGCCGGAUUCCCUAGACAGUCUGAUUGUGCUCAUCCUGCAAAUAGAAGAGAAGCUGGCAGAGAGAAGAGCUAUGCUCAGGCUGCCCCCCGAGGCCCGCCCCCGCAACAGAGGAUUGAGCAUCA
B5: chr8:23842440:23842541:-|3pUTR|ENSG00000159167|msi1|total|mutant (ssRNA)
RNA: GGGAGUUCUACAGUCCGACGAUCCCAAUGCGACAAGCCGUUCAUGAGUAUUCCCCGCAAAUUUCUCUCUUUCUUCAGUUCAGCCGAUUUCCUUUUUUCUUUUCUUUUUUUUUUUUUUUUUUUUUGGCUGUGACCUCUUCAAACCAACAGAGGAUUGAGCAUCA
B6: ENSG00000103657:stop:overlap|stop_codon|ENSG00000103657|stop_codon|NA|stop_codon (ssRNA)
RNA: GGGAGUUCUACAGUCCGACGAUCAGUUUUCUGUUGCUUUGACCAAAGAUGGUCAUGUGUAUACCUUUGGUCAAGGUGGUGAGUAGUCACUAUGACCUCCUUUCAGUAUAGAUAAUUUUCCACUUCUCUUUCAUGUGCUUUAUUCAACAGAGGAUUGAGCAUCA
B7: chr8:23842440:23842541:-|3pUTR|ENSG00000159167|msi1|FALSE|unique (ssRNA)
RNA: B5 RNA with C37U, C38A, C54U, C55A, C83U, C84A

Target: T1, UNK ZnF1-6 (called full-length)
Assay: nsRBNS (natural sequence RNA bind-n-seq); RBNS binding buffer (assumed for nsRBNS): 25 mM Tris pH 7.5, 150 mM KCl, 3 mM MgCl2, 0.01% Triton X-100, 500 ug/ml BSA, 20 U/ml SUPERase-In, 4 C; UNK is unkempt and MSI1 is Musashi-1; names of the RNAs are library labels; protein concentration not given here; high values mean tight binding

Point of comparison: B5, binding signal 3.66 enrichment R. Against it:
- B1 — higher, 3.69 enrichment R
- B2 — lower, 0.384 enrichment R
- B3 — lower, 0.489 enrichment R
- B4 — lower, 0.977 enrichment R
- B6 — lower, 0.846 enrichment R
- B7 — higher, 28.9 enrichment R
